Source: PubChem BioAssay (several laboratories)
Hits are enriched below; roughly 3.5% of the tested compounds scored in any of these assays.
DNMT1 inh: DNMT1 (human) enzyme inhibition; P26358; DNMT1 molecular beacon, Hinp1I cleavage, fluorescence; inhibition (reported as % activation of signal), % at 10 µM; 0.83% of 360,000 active; in the data active means inhibition above about 50%
UHRF1 MBD2 ctr: human UHRF1 methylated DNA binding inhibitors | UHRF1 binding to methylated oligo, TR-FRET | inhibition, % at 4.4 µM | 0.75% of 370,000 active; in the data active means inhibition above about 21%;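 further: UHRF1 SRA domain binding a hemimethylated CpG hairpin DNA probe; 0% = median of test compound wells and 100% = reference inhibitor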
rCAG RNA binder: molecules binding r(CAG) RNA repeats; r(CAG) RNA repeat, TO-PRO-1 dye displacement fluorescence; inhibition, % at 3 µM; 1.3% of 370,000 active; AID 651821;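 active means inhibition above the plate cutoff, the mean of all test compounds on that plate plus 3 SD, cut at about 35% in these data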;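 further: 0% = DMSO alone and 100% = 100 µM mitoxantrone as full dye displacement; higher means more dye released from RNA so lower well fluorescence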
LEDGF integ inh: blocks HIV-1 LEDGF/p75-dependent DNA integration; TR-FRET IN-LEDGF/p75 DNA integration, Eu/Cy5; inhibition, % at 3.7 µM; 0.64% of 370,000 active;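 active means inhibition above the screen-wide mean plus 3 SD, cut at about 13% in these data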;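 further: signal is the Cy5 over europium emission ratio at 671 and 618 nm; 0% = plate median of compound wells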
PG9 Ab binder: binds the HIV-1 gp120 antibody PG9 | inhibition, % at 6.7 µM | 0.43% of 360,000 active | TR-FRET gp120-PG9 antibody binding; in the data active means inhibition above about 8.5%
MBD2 DNA inh: MBD2-methylated oligo binding inhibition | Q9UBB5 | TR-FRET, MBD2 binding to methylated oligonucleotide | inhibition, % at 4.4 µM | 0.31% of 370,000 active | AID 686964; in the data active means inhibition above about 13%
Target sequence (Q9UBB5 whole entry, looked up): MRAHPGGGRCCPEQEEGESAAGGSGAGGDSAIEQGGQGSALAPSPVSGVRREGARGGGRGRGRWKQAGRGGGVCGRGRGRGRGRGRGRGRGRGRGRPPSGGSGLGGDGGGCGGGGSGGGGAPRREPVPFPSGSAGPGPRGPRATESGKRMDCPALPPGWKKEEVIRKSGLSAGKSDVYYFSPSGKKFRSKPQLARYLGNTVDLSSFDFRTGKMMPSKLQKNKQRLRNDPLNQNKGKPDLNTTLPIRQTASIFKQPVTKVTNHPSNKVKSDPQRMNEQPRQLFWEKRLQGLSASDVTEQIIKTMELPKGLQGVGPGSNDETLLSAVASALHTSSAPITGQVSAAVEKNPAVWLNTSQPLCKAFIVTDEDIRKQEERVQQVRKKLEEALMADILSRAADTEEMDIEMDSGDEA
rCAG binder conf: r(CAG) RNA repeat binding, confirmation. TO-PRO-1 dye displacement fluorescence. shares compounds with rCAG RNA binder. 70% of 4,300 active. inhibition, % at 3 µM;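 active means inhibition above a per-plate cutoff, the mean inhibition of sample wells plus 3 SD, cut at about 35% in these data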;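 further: loss of TO-PRO-1 fluorescence as compound displaces dye from 1x1 AA loop RNA; 0% = DMSO only wells and 100% = 100 µM mitoxantrone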
DNA CAG counter: counter-screen for rCAG RNA binders: DNA CAG dye complex inhibitors | shares compounds with rCAG RNA binder | d(CAG) DNA oligo TO-PRO-1 dye displacement, fluorescence | inhibition, % at 3 µM | 94% of 4,300 active;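 active means inhibition above its plate's cutoff, the mean test-well inhibition plus 3 SD, cut at about 4.8% in these data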;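 further: 0% = DNA dye mix with DMSO and 100% = 100 µM mitoxantrone; hits displace the dye from DNA and so lower well fluorescence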
DNA CAG DR: counter-screen for rCAG binders: inhibitors of DNA CAG TO-PRO-1 complex; 20% of 250 active; shares compounds with rCAG RNA binder; DNA CAG/GTC duplex TO-PRO-1 dye displacement fluorescence; IC50, µM; in the data active means IC50 below about 10 µM
* hit, by the source's call; i = inactive; . = no result shown.

SMILES	DNMT1 inh	UHRF1 MBD2 ctr	rCAG RNA binder	LEDGF integ inh	PG9 Ab binder	MBD2 DNA inh	rCAG binder conf	DNA CAG counter	others
CCOC(=O)CSc1nc2c(sc(=S)n2-c2ccc(CC)cc2)c(=O)[nH]1	0	-2	60*	9	-2	-8	65*	26*
COc1cccc(CCc2nnc(N)s2)c1	1	5	6	-8	2	5	.	.
O=C(NN=C1CCCC1)c1cc(Br)ccc1O	0	-6	9	8	-1	-1	.	.
Cc1ccc([C@@H]2CC=C(C(=O)O)[C@H](c3ccccc3)N2S(=O)(=O)c2ccc(C)cc2)cc1	-1	1	56*	1	0	3	59*	22*
O=C(O)CC(NC(=O)c1sc2ccccc2c1Cl)c1ccc(OC2CCCC2)cc1 (configuration not stated)	2	3	59*	6	7	0	73*	25*	DNA CAG DR=i
CCc1ccc(/C=C/C(=O)c2cc(Br)ccc(=O)c2O)cc1	9	4	46*	13	-1	-2	54*	25*
Cc1c(NS(=O)(=O)c2ccc(Br)cc2)c(=O)n(-c2ccccc2)n1C	1	2	-3	2	1	-3	.	.
COc1ccccc1NS(=O)(=O)c1ccc(C)c(C(=O)Nc2ccc(S(=O)(=O)Nc3onc(C)c3C)cc2)c1	-1	-2	63*	0	0	2	57*	22*
CC1=NN(c2ccc(N)cc2)C(=O)C1	-10	-1	17	2	-1	-6	.	.
CCOC(=O)c1ccc(NC(=O)[C@@H]2CCC(=O)N2C2OC(=O)c3c2ccc(OC)c3OC)cc1 (some centres not stated)	3	-3	-1	0	-3	-2	.	.
C[C@H]1[C@H](NC(=O)c2cccc(Cl)c2)CC[C@@]23CCCN2C(=O)CCC[C@@H]13	.	-3	.	2	.	3	.	.
O=C(O)c1ccc(N/N=C/c2ccc(OC(=O)c3ccccc3Cl)cc2)cc1	-1	-2	81*	-1	-4	0	68*	28*
COc1ccc(C(=O)Nc2cccc(/C=C(\CCC(=O)O)c3nc4ccccc4s3)c2)cc1	-6	0	62*	-4	-1	-3	76*	38*
CCc1nnc(NS(=O)(=O)c2ccc(NC(=S)NC(=O)c3ccc(Br)cc3)cc2)s1	-4	-5	83*	0	2	4	80*	49*
O=C1CCC2(CCCCC2)N1CCCO	.	0	1	0	.	-1	.	.
O=C(CSc1nc(-c2ccccc2)cc(C(F)(F)F)n1)NCc1cccs1	0	0	-1	2	3	2	.	.
CC1=Nc2nc(N3CCCCC3)c(C#N)c3c4c(nc(c23)N1)N(c1ccc(C(C)C)cc1)C(=O)C4	-6	14	62*	-1	2	2	38*	22*
O=C(Nc1c(-c2ccccc2)nc2ncccn12)C1CC1	.	0	-1	2	.	2	.	.
O=C(NC(=S)Nc1ccc(S(=O)(=O)Nc2nccs2)cc1)c1ccccc1	2	4	41*	0	0	-4	37*	8.9*
CCN1C(=O)S/C(=C/c2c(OCc3ccc(C(=O)O)cc3)ccc3ccccc23)C1=O	1	-1	50*	4	-4	0	67*	27*
CCc1ccc(NC(=O)CN(c2ccc(OC)cc2)S(=O)(=O)c2c(C)[nH]c(=O)[nH]c2=O)cc1	2	-1	40*	3	-1	-7	25	4
Nc1ccc(S(=O)(=O)Nc2cnc3ccccc3n2)cc1	4	-1	4	1	-1	-3	.	.
COc1cc(NC(=O)CSc2ccccc2)c(C(=O)O)cc1OC	-15	-1	1	5	-3	2	.	.
CCS(=O)(=O)NC(=O)C1(C)CCN1C(=O)C1(c2ccc(Cl)cc2)CC1 (configuration not stated)	4	0	1	4	-2	-1	.	.
CCCCc1c(-c2ccccc2OC)ncn1Cc1ccc(OC)cc1	.	3	1	1	0	-1	.	.
SMILES	DNMT1 inh	UHRF1 MBD2 ctr	rCAG RNA binder	LEDGF integ inh	PG9 Ab binder	MBD2 DNA inh	rCAG binder conf	DNA CAG counter	others
O=C(O)CN1C(=O)/C(=C\c2ccccc2OCc2ccccc2)SC1=S	2	5	73*	-3	-1	-1	73*	33*	DNA CAG DR=i
Cc1csc(N/N=C/c2ccc([N+](=O)[O-])cc2)n1	-8	0	4	-1	-3	4	.	.
O=C(Nc1ccc2oc(-c3ccccc3)nc2c1)c1cccnc1	-1	-4	2	-1	-2	-3	.	.
COc1ccc(S[C@]2(C(=O)N3CCOCC3)CC(=O)N(c3ccc(Cl)cc3)[C@@H]2c2ccc(OC)cc2)cc1	.	2	11	-1	.	2	.	.
C[C@H]1CN([C@@H](C)CO)C(=O)CCCn2nncc2CO[C@@H]1CN(C)CC1CC1	.	-1	1	0	-4	5	.	.
O=C(O)CN1C(=O)/C(=C\c2ccccc2OCc2ccc(F)cc2)SC1=S	2	1	84*	1	-3	5	72*	31*	DNA CAG DR=i
O=C(Nc1cccc(-c2cccc(F)c2)c1)C1CCN(C2CCOCC2)CC1	-1	0	-3	0	1	2	.	.
COc1ccc(Cl)cc1NC(=O)[C@@]1(CC(=O)O)CC(/C=C/c2ccccc2)=NO1	3	2	38*	6	-1	-1	36*	8.2*
Cc1cn2c(N)c(C=C3C=C(Cl)C(=O)C(Cl)=C3)c(=O)nc2s1	5	-5	3	-2	1	2	.	.
COc1cc(NS(=O)(=O)c2ccc(NC(=S)NC(=O)C3CCCC3)cc2)nc(OC)n1	-3	-1	45*	-3	-4	2	33	10*
CCN(CC(=O)Nc1ccc2c(c1)OCCO2)C(=O)COc1ccc(C)cc1	3	1	-3	3	-1	-2	.	.
